# Assay results taken from publication PMC11006913.
# Where a chain is given by its changes, count along the chain named.
# Columns and labels:
# Assay in all cases: PBM; 200 nM protein, PBS
# Conditions in all cases: dsDNA, one strand shown
# [1] = biological target: T1, SIX6 (Homo sapiens, UniProt O95475 114-200, L167I)
# T1 sequence: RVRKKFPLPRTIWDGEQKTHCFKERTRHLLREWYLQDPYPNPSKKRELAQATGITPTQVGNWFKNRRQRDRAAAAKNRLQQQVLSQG
# [2] = biological target: T2, SIX6 (Homo sapiens, UniProt O95475 114-200, L143V)
# T2 sequence: T1 sequence with L30V, I54L
# [3] = biological target: T3, SIX6 (Homo sapiens, UniProt O95475 114-200, H141N)
# T3 sequence: T1 sequence with H28N, I54L
# [4] = biological target: T4, SIX6 (Homo sapiens, UniProt O95475 114-200, T165P)
# T4 sequence: T1 sequence with T52P, I54L
# [5] = biological target: T5, SIX6 (Homo sapiens, UniProt O95475 114-200, L167M)
# T5 sequence: T1 sequence with I54M
# [6] = biological target: T6, SIX6 (Homo sapiens, UniProt O95475 114-200, L143M)
# T6 sequence: T1 sequence with L30M, I54L
# [7] = biological target: T7, SIX6 (Homo sapiens, UniProt O95475 114-200, L143I)
# T7 sequence: T1 sequence with L30I, I54L
# [8] = biological target: T8, SIX6 (Homo sapiens, UniProt O95475 114-200, T165G)
# T8 sequence: T1 sequence with T52G, I54L
# [9] = biological target: T9, SIX6 (Homo sapiens, UniProt O95475 114-200, T139Q)
# T9 sequence: T1 sequence with T26Q, I54L
# [10] = biological target: T10, SIX6 (Homo sapiens, UniProt O95475 114-200, T165A)
# T10 sequence: T1 sequence with T52A, I54L
# [11] = biological target: T11, SIX6 (Homo sapiens, UniProt O95475 114-200, L167V)
# T11 sequence: T1 sequence with I54V
# [12] = biological target: T12, SIX6 (Homo sapiens, UniProt O95475 114-200)
# T12 sequence: T1 sequence with I54L
# [13] = biological target: T13, SIX6 (Homo sapiens, UniProt O95475 114-200, T165I)
# T13 sequence: T1 sequence with T52I, I54L
Sequence,binding signal [1],binding signal [2],binding signal [3],binding signal [4],binding signal [5],binding signal [6],binding signal [7],binding signal [8],binding signal [9],binding signal [10],binding signal [11],binding signal [12],binding signal [13]
AGGTATCA,"11.7 upbm affinity estimate (log intensity, higher = more binding, comparable within an allelic series)","10.6 upbm affinity estimate (log intensity, higher = more binding, comparable within an allelic series)","11.8 upbm affinity estimate (log intensity, higher = more binding, comparable within an allelic series)","9.9 upbm affinity estimate (log intensity, higher = more binding, comparable within an allelic series)","11 upbm affinity estimate (log intensity, higher = more binding, comparable within an allelic series)","11.4 upbm affinity estimate (log intensity, higher = more binding, comparable within an allelic series)","10.7 upbm affinity estimate (log intensity, higher = more binding, comparable within an allelic series)","11.8 upbm affinity estimate (log intensity, higher = more binding, comparable within an allelic series)","11.6 upbm affinity estimate (log intensity, higher = more binding, comparable within an allelic series)","11.7 upbm affinity estimate (log intensity, higher = more binding, comparable within an allelic series)","11.5 upbm affinity estimate (log intensity, higher = more binding, comparable within an allelic series)","11.4 upbm affinity estimate (log intensity, higher = more binding, comparable within an allelic series)","11.5 upbm affinity estimate (log intensity, higher = more binding, comparable within an allelic series)"
GCAAAGCC,"8.97 upbm affinity estimate (log intensity, higher = more binding, comparable within an allelic series)","8.93 upbm affinity estimate (log intensity, higher = more binding, comparable within an allelic series)","8.96 upbm affinity estimate (log intensity, higher = more binding, comparable within an allelic series)","9 upbm affinity estimate (log intensity, higher = more binding, comparable within an allelic series)","9.02 upbm affinity estimate (log intensity, higher = more binding, comparable within an allelic series)","8.9 upbm affinity estimate (log intensity, higher = more binding, comparable within an allelic series)","8.91 upbm affinity estimate (log intensity, higher = more binding, comparable within an allelic series)","8.9 upbm affinity estimate (log intensity, higher = more binding, comparable within an allelic series)","9 upbm affinity estimate (log intensity, higher = more binding, comparable within an allelic series)","8.93 upbm affinity estimate (log intensity, higher = more binding, comparable within an allelic series)","8.94 upbm affinity estimate (log intensity, higher = more binding, comparable within an allelic series)","8.98 upbm affinity estimate (log intensity, higher = more binding, comparable within an allelic series)","8.92 upbm affinity estimate (log intensity, higher = more binding, comparable within an allelic series)"
CGGTATCA,"11.3 upbm affinity estimate (log intensity, higher = more binding, comparable within an allelic series)","10.3 upbm affinity estimate (log intensity, higher = more binding, comparable within an allelic series)","11.3 upbm affinity estimate (log intensity, higher = more binding, comparable within an allelic series)","9.64 upbm affinity estimate (log intensity, higher = more binding, comparable within an allelic series)","10.6 upbm affinity estimate (log intensity, higher = more binding, comparable within an allelic series)","11 upbm affinity estimate (log intensity, higher = more binding, comparable within an allelic series)","10.4 upbm affinity estimate (log intensity, higher = more binding, comparable within an allelic series)","11.5 upbm affinity estimate (log intensity, higher = more binding, comparable within an allelic series)","11.4 upbm affinity estimate (log intensity, higher = more binding, comparable within an allelic series)","11.3 upbm affinity estimate (log intensity, higher = more binding, comparable within an allelic series)","11 upbm affinity estimate (log intensity, higher = more binding, comparable within an allelic series)","11.1 upbm affinity estimate (log intensity, higher = more binding, comparable within an allelic series)","11 upbm affinity estimate (log intensity, higher = more binding, comparable within an allelic series)"
GCCTTCGC,"8.84 upbm affinity estimate (log intensity, higher = more binding, comparable within an allelic series)","9.04 upbm affinity estimate (log intensity, higher = more binding, comparable within an allelic series)","8.95 upbm affinity estimate (log intensity, higher = more binding, comparable within an allelic series)","9.09 upbm affinity estimate (log intensity, higher = more binding, comparable within an allelic series)","8.82 upbm affinity estimate (log intensity, higher = more binding, comparable within an allelic series)","9.06 upbm affinity estimate (log intensity, higher = more binding, comparable within an allelic series)","8.98 upbm affinity estimate (log intensity, higher = more binding, comparable within an allelic series)","8.83 upbm affinity estimate (log intensity, higher = more binding, comparable within an allelic series)","8.96 upbm affinity estimate (log intensity, higher = more binding, comparable within an allelic series)","8.83 upbm affinity estimate (log intensity, higher = more binding, comparable within an allelic series)","8.91 upbm affinity estimate (log intensity, higher = more binding, comparable within an allelic series)","8.85 upbm affinity estimate (log intensity, higher = more binding, comparable within an allelic series)","8.83 upbm affinity estimate (log intensity, higher = more binding, comparable within an allelic series)"
GCAGTGGC,"8.87 upbm affinity estimate (log intensity, higher = more binding, comparable within an allelic series)","8.89 upbm affinity estimate (log intensity, higher = more binding, comparable within an allelic series)","8.95 upbm affinity estimate (log intensity, higher = more binding, comparable within an allelic series)","8.89 upbm affinity estimate (log intensity, higher = more binding, comparable within an allelic series)","8.96 upbm affinity estimate (log intensity, higher = more binding, comparable within an allelic series)","8.94 upbm affinity estimate (log intensity, higher = more binding, comparable within an allelic series)","8.96 upbm affinity estimate (log intensity, higher = more binding, comparable within an allelic series)","8.99 upbm affinity estimate (log intensity, higher = more binding, comparable within an allelic series)","8.93 upbm affinity estimate (log intensity, higher = more binding, comparable within an allelic series)","8.93 upbm affinity estimate (log intensity, higher = more binding, comparable within an allelic series)","8.89 upbm affinity estimate (log intensity, higher = more binding, comparable within an allelic series)","8.98 upbm affinity estimate (log intensity, higher = more binding, comparable within an allelic series)","8.94 upbm affinity estimate (log intensity, higher = more binding, comparable within an allelic series)"
AGGGCCCG,"8.98 upbm affinity estimate (log intensity, higher = more binding, comparable within an allelic series)","8.79 upbm affinity estimate (log intensity, higher = more binding, comparable within an allelic series)","8.98 upbm affinity estimate (log intensity, higher = more binding, comparable within an allelic series)","8.84 upbm affinity estimate (log intensity, higher = more binding, comparable within an allelic series)","8.98 upbm affinity estimate (log intensity, higher = more binding, comparable within an allelic series)","8.93 upbm affinity estimate (log intensity, higher = more binding, comparable within an allelic series)","8.9 upbm affinity estimate (log intensity, higher = more binding, comparable within an allelic series)","8.99 upbm affinity estimate (log intensity, higher = more binding, comparable within an allelic series)","9.07 upbm affinity estimate (log intensity, higher = more binding, comparable within an allelic series)","8.92 upbm affinity estimate (log intensity, higher = more binding, comparable within an allelic series)","8.93 upbm affinity estimate (log intensity, higher = more binding, comparable within an allelic series)","8.95 upbm affinity estimate (log intensity, higher = more binding, comparable within an allelic series)","8.9 upbm affinity estimate (log intensity, higher = more binding, comparable within an allelic series)"
